The list is not random: actives were taken first. Their share in the collection is about 1.8%.
Ba/F3 V617F tox = reduced viability of JAK2V617F-dependent Ba/F3 cells, primary screen, JAK2V617F inhibitor project, cell-based, Ba/F3 EpoR-JAK2V617F, luminescence | inhibition, % at 5.6 µM | 1.1% of 220,000 active | ATP luminescence | AID 1446, 2008;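 active = inhibition above the campaign mean plus 3 SD over all tested compounds, cut at about 24% in these data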;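 note: cytokine-independent growth of Ba/F3 cells driven by EpoR plus mutant JAK2; 0% = DMSO-treated cells and 100% = JAK inhibitor I control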
APP 5UTR inh = inhibitors of APP translation via 5'UTR reporter, primary screen, APP 5'UTR luciferase, SH-SY5Y cells | SH-SY5Y APP 5'UTR-luciferase reporter, luminescence | inhibition, % at 2 µM | 0.82% of 190,000 active | AID 1285, 2008;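 active = inhibition above a set limit, derived from the sample mean plus 3 SD, cut at about 45% in these data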
KLF5 inh = KLF5 expression inhibitors, primary screen, DLD-1 cells, luminescence | inhibition, % at 5 µM | AID 1700, 2009 | DLD-1 KLF5 promoter-luciferase reporter | 0.23% of 290,000 active;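 active = inhibition above a per-plate limit of that plate's mean compound inhibition plus 3 SD, cut at about 60% in these data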;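 note: 0% = DMSO wells and 100% = LY294002 at 200 µM; higher means less KLF5 promoter-driven luciferase light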
IEC-6 cytotox = cytotoxicity in IEC-6 intestinal epithelial cells, primary screen, cytotoxicity control for KLF5 inhibitor project, cell-based, luminescence; IEC-6 cytotoxicity, luminescence viability; inhibition, % at 5 µM; 0.78% of 290,000 active; AID 1825, 2009; in the data active = inhibition above about 22%;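 note: 0% = plate median of test compound wells and 100% = cytotoxic reference compound wells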
BaF3 tox = parental Ba/F3 cell viability inhibition, counter-screen for JAK2V617F inhibitor project, murine pro-B, CellTiter-Glo luminescence; CellTiter-Glo ATP luminescence; 1.1% of 220,000 active; inhibition, % at 5.6 µM; AID 1486, 2009;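 active = inhibition above a per-campaign cutoff, the mean inhibition of all tested compounds plus 3 SD, cut at about 27% in these data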;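 note: 0% = DMSO wells and 100% = JAK Inhibitor I control wells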
Starred values were filed as active, the others as inactive; · = no result shown.

SMILES	Ba/F3 V617F tox	APP 5UTR inh	KLF5 inh	IEC-6 cytotox	BaF3 tox
O=[N+]([O-])c1ccc(O)c(/C=N/Nc2nc3ccccc3[nH]2)c1	-1	81*	24	4	5
CC1(C)OC(=O)C(=NNc2ccc(O)cc2)C(=O)O1	36*	9	-37	0	53*
CN1\C(=C/C=C/C=C/C=[N+](C)C)C(C)(C)c2ccccc21	38*	10	-14	-7	33*
CCN(CC)C(=S)Nc1ccc(OC)cc1	-4	4	3	-6	1
CCc1ccc(OCCCC(=O)Nc2ccc(S(N)(=O)=O)cc2)cc1	5	-20	7	5	4
O=C(CCCC1=NS(=O)(=O)c2ccccc2N1)Nc1ccccc1	·	·	-20	3	·
Cc1cc(C)c2c(CCl)cc(=O)oc2c1	-4	94*	-8	-7	-8
C[n+]1c2n(c3ccccc31)N=C(c1ccc(Br)cc1)CS2	66*	-16	6	1	71*
CN1/C(=C\C=O)C(C)(C)c2ccccc21	39*	10	-10	4	49*
O=C(N/N=C/c1ccccc1)C(=O)N/N=C/c1ccccc1	·	·	-38	-4	·
Cn1cc(CNC(=O)C2CCC(=O)N(Cc3ccc(Cl)cc3)C2)cn1 (stereo not drawn)	·	·	-7	0	·
N#C/C(=C/c1ccco1)C(N)=S	-2	·	-7	-19	6
O=C(Oc1c(CN2CCOCC2)cc(Cl)c2cccnc12)c1ccccc1Cl	1	53*	5	-2	7
CCC(O)CNc1nc(SC)nc2sc3c(c12)CCN(C)C3 (stereo not drawn)	-2	-2	-40	-5	57*
COCCN(CC1CCCN(C2Cc3ccccc3C2)C1)C(=O)c1cccc(C)c1 (stereo not drawn)	·	·	-13	-5	·
C[n+]1c2n(c3ccccc31)N=C(c1ccccc1)CS2	91*	-2	-40	4	68*
Cc1c(CN2CCCC(CO)(Cc3cccc(Cl)c3)C2)cnn1C (stereo not drawn)	-1	-6	-5	-5	1
Cc1sc2cc3c(c(C(=O)c4ccccc4)[n+]2c1C)-c1cccc2cccc-3c12	100*	14	-1	6	88*
COc1cccc(C2C3=C(Nc4[nH]n(-c5ccccc5)c(=O)c42)c2ccccc2C3=O)c1 (stereo not drawn)	-1	12	-16	2	5
CCOC(=O)C[N+](CC)(CC)CC#Cc1ccccc1	0	-5	-28	1	2
Cc1cc(C)c(C(=O)/C=C/c2cccc3ccccc23)c(=O)[nH]1	-3	·	-20	6	0
COc1cc(C2C(C#N)=C(N)Oc3cc(N)ccc32)cc(OC)c1OC (stereo not drawn)	-4	95*	7	-1	3
COc1ccccc1S(=O)(=O)Nc1cc(C)nn1-c1ccc(C)cc1	·	·	-22	-3	·
COc1cc([N+](=O)[O-])ccc1NC(=O)CSc1n[nH]c(C(C)C)n1	2	-4	-8	-2	5
COc1ccccc1OC(=O)Cc1cccc2ccccc12	·	·	-5	4	·
SMILES	Ba/F3 V617F tox	APP 5UTR inh	KLF5 inh	IEC-6 cytotox	BaF3 tox
CCc1ccccc1NC(=S)/N=C(\N)Nc1nc(C)c2cc(C)ccc2n1	54*	-11	9	-1	55*
Cc1cc(C)c2c(N)c(C(=O)c3ccccc3)sc2n1	-1	·	-5	0	-1
O=C(N/N=C/c1cc(Cl)ccc1O)C(=O)Nc1ccccc1OC(F)(F)C(F)F	0	60*	-6	2	5
COc1cccc(COc2cc3ccccc3nc2C)c1	42*	-18	36	6	43*
Cn1cc(C(=O)Nc2ccc(F)c(F)c2)cn1	-2	50*	-21	3	2
CCOc1cc(CNCCc2ccc(S(N)(=O)=O)cc2)ccc1OCC(=O)NC1CCCCC1	-3	65*	-13	-2	2
COc1ccc(CCNC(=O)CCC(=O)N2CC(C)Oc3ccccc32)cc1OC (stereo not drawn)	·	·	6	2	·
COc1cc(/C=C2/NC(=O)N(c3cccc(Cl)c3)C2=O)ccc1O	100*	55*	-40	21	76*
COc1ccc(/C=C/C(=O)NC2CCCCCCC2)cc1S(=O)(=O)N1CCOCC1	4	-26	-46	12	5
CCC(C)(C)c1ccc(Oc2ccc(N)cc2)cc1	13	80*	51	1	15
c1ccc(CCNc2ncnc3sccc23)nc1	6	-28	-41	2	13
CCN(CC)CCOc1ccc(Br)cc1	0	1	8	2	2
CC[C@H](C)C(=O)O[C@H]1C[C@@H](C)C=C2C=C[C@H](C)[C@H](CC[C@@H]3C[C@@H](O)CC(=O)O3)[C@H]21	3	8	-23	-3	8
CC(C)CN(C(=O)c1ccc(C(F)(F)F)cc1)c1c(N)n(CC(C)C)c(=O)[nH]c1=O	·	·	-15	0	·
Clc1ccccc1OCc1nnc2n1CCCCC2	-3	·	0	-2	-3
C[N+](C)(C)CCN(Cc1ccc(Cl)cc1)c1ccccn1	33*	0	-19	4	29*
Cc1cc(NC(=O)CSc2nc(C(C)(C)C)nc3ccccc23)no1	0	49*	11	-2	4
C#CCSc1nnc(-c2c[nH]c3ccccc23)n1C	30*	-54	-25	-1	48*
O=C(O)CC1S/C(=N/N=C/c2ccc([N+](=O)[O-])cc2)N(c2ccc(O)cc2)C1=O (stereo not drawn)	0	-4	-8	-3	80*
Cc1ccc(S(=O)(=O)Nc2ccc3nc(C)sc3c2)cc1	34*	13	-21	5	39*
CCCCCOc1ccc(Br)cc1CSC(=N)N	60*	63*	25	49*	47*
Cn1c(O)c(N=NC(=S)Nc2ccccc2F)c2cc(S(=O)(=O)N3CCOCC3)ccc21	0	46*	-6	-8	6
Cc1cc(/C=N/n2c(COc3ccccc3C)nc3ccccc3c2=O)c(O)c([N+](=O)[O-])c1	4	45*	-20	8	9
NC(=S)N=Nc1c(O)n(Cc2ccc(Br)cc2)c2ccccc12	-1	58*	-5	-5	1
COC(=O)C1=C(N)Oc2cc(N(C)C)ccc2C1c1ccccc1OC (stereo not drawn)	-4	66*	-6	3	5
SMILES	Ba/F3 V617F tox	APP 5UTR inh	KLF5 inh	IEC-6 cytotox	BaF3 tox
Cc1ccccc1N1CCN(S(=O)(=O)Cc2ccccc2)CC1	·	·	-35	-11	·
COc1ccc(-c2c(C(F)(F)F)nn(C)c2NC(C)=O)cc1	0	·	-23	-4	-1
O=C(c1cccc(Br)c1)N1CCN(C(=O)N2CCOCC2)CC1	-1	63*	-47	-1	-3
CN1/C(=C\C(=O)c2cccnc2)C(C)(C)c2ccccc21	-1	-34	20	0	7
CC(=O)Nc1cc2nn(-c3ccccc3)nc2cc1Cl	4	-53	-154	7	7
COc1ccc(CC(=O)Nc2cccc(-c3cn4ccccc4n3)c2)cc1	-2	0	-15	-2	4
CCCOc1ccc(/C=N/NC(=S)Nc2ccccc2[N+](=O)[O-])c(O)c1	-3	46*	35	-1	4
COc1ccc(N(CC(=O)Nc2cc(Cl)ccc2OC)S(=O)(=O)c2c(C)noc2C)cc1	8	54*	-1	3	54*
O=C(Nc1ccccc1C(F)(F)F)N1CCN(c2ccccn2)CC1	0	-10	-11	5	89*

Compound activity deposited in PubChem by several laboratories.
